# hcDAF12 agonist: H. contortus DAF-12 activation, primary screen | HEK293 hcDAF-12 lit1-tk-luc reporter, luminescence; 0% DMSO, 100% Δ7-dafachronic acid | 1.4% of 370,000 active | activation, % at 6.8 µM;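 active means activation above the mean of all tested compounds plus 3 SD, cut at about 5.5% in these data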
# DAX1 StAR inh: DAX1 (NR0B1) inhibition, primary screen | AID 652010 | 1.1% of 370,000 active | inhibition, % at 6.8 µM | HEK293T StAR-luciferase reporter, SF-1/DAX-1 repression relief;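 active means inhibition above the mean over all tested compounds plus 3 SD, cut at about 3.6% in these data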;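 further: higher inhibition means more luminescence from relief of DAX-1 repression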
# hgDAF-12 ag: activates the H. glycines DAF-12 receptor ligand-binding domain. HEK293 GAL4-hgDAF12 UAS-luciferase reporter, agonist luminescence; normalized to butyrate control. activation, % at 6.8 µM. 1.8% of 370,000 active. AID 687014;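 active means activation above a cutoff set at the mean of all screened compounds plus 3 SD, cut at about 10% in these data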
# SMARCA2 activ: activators of SMARCA2 function. MG213 cells, MMTV-luciferase reporter, dexamethasone, overnight. activation, % at 9.1 µM. 1% of 370,000 active; in the data active means activation above about 7.8%
# ssDAF-12 act: activates DAF-12 receptor from parasite S. stercoralis. HEK293 ssDAF-12/GRIP1 lit1-tk-luc reporter, luminescence; % of 3 µM dafachronic acid response. activation, % at 6.8 µM. 1% of 370,000 active;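 active means activation above the mean over all tested compounds plus 3 SD, cut at about 0.9% in these data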
# SMARCA2 act conf: confirmation of SMARCA2 (BRM) function activators | activation, % at 9.1 µM | AID 652260 | shares compounds with SMARCA2 activ | MG213 cells, MMTV-luciferase with dexamethasone, luminescence, overnight; MG213 cells expressing E1A, Rb sequestered; DMSO wells 0%, reference activator 100% | 30% of 3,500 active;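 active means activation above its plate's cutoff, the mean activation of tested wells plus 3 SD, cut at about 7.9% in these data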
# GAL4-VP16 Luc: GAL4-VP16 reporter activation counter-screen. shares compounds with SMARCA2 activ. HEK293 GAL4-VP16 pG5luc reporter, luciferase luminescence; scaled: DMSO wells 0%, SAHA wells 100%. activation, % at 9.1 µM. 41% of 3,500 active;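 active means activation above the solvent-only control well mean plus 3 SD, averaged across control plates, cut at about 5.2% in these data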
# Hits are given with their value; i = inactive; nt = no result given. Sampled rows, rich in hits. Any-hit rate of the full collection: about 4.2%.
SMILES,hcDAF12 agonist,DAX1 StAR inh,hgDAF-12 ag,SMARCA2 activ,ssDAF-12 act,SMARCA2 act conf,GAL4-VP16 Luc
O=C(O)c1cccc(NC2=Nc3cccc4cccc2c34)c1,i,i,i,9.9,i,10.4,9.4
c1ccc(-c2nnc(-c3ccco3)o2)cc1,5.8,i,10.6,8.4,i,i,9.0
CCOC(=O)[C@]12CCC=C1N(Cc1ccc(Cl)cc1Cl)C(=O)[C@H](CC(=O)N1CCSCC1)C2,i,i,i,i,i,nt,nt
COc1ccc(Cl)cc1-c1cc(C(=O)Nc2ccccc2)[nH]n1,i,i,i,i,i,nt,nt
O=C(Cn1nc(-c2ccccc2)ccc1=O)NCCc1ccccc1F,i,i,i,i,i,nt,nt
Fc1ccccc1NC(=S)N1CCC(c2ccccc2)C1 (stereo unspecified),i,i,i,i,i,nt,nt
CC(C)CNc1ccc2c(c1)OC[C@@H](CC(C)C)NS2(=O)=O,i,i,i,i,i,nt,nt
COc1ccc(-c2nnc(-c3ccc(N(C)C)cc3)o2)cc1,i,i,i,16.4,i,12.1,i
CC(=O)Nc1ccc(-c2c(C)cc3oc(=O)cc(-c4ccccc4)c3c2C)cc1,i,i,i,9.2,i,i,i
N#C/C(=C/c1cc[nH]c1)C(N)=S,i,i,i,8.6,i,i,i
CC(=Nc1ccccc1)C1=C(O)CSC1=O,i,i,i,8.6,i,i,i
Cc1nc(N2CCOCC2)nc(Oc2ccccc2)c1[N+](=O)[O-],i,i,i,11,i,i,i
Cc1ccc(CN2CC(N3CCN(CC4CC4)CC3)CS2(=O)=O)cc1 (stereo unspecified),i,i,i,i,i,nt,nt
CCCS(=O)(=O)Nc1ccc(Nc2c3ccccc3nc3ccccc23)c(OC)c1,i,i,i,15,i,24,i
Nc1ccc2c(c1Cl)C(=O)c1ccc(N)c(Cl)c1C2=O,i,i,i,10,1.1,23,5.2
COC(=O)[C@]12C[C@H](CC(=O)NCC34CC5CC(CC(C5)C3)C4)C(=O)N(Cc3ccc(Cl)cc3Cl)C1=C[C@H](C(C)C)O[C@@H]2C1CC1,i,i,i,i,i,nt,nt
Cn1cncc1C#Cc1ccc(N2C(c3ccsc3)=Cc3ccc(F)cc3C2c2c[nH]c3ccccc23)cc1 (stereo unspecified),i,i,i,i,i,nt,nt
Cc1nn(-c2ccccc2)c(Cl)c1/C=N/NC(=O)OC(C)(C)C,i,i,i,i,i,nt,nt
CCCc1nc2oc3c(NCCCN(C)C)ncnc3c2c2c1CCCC2,i,i,i,19.2,i,19.1,i
CCN=C1NC(c2cccc(F)c2)C(C(=O)OC)=C(C)N1Cc1ccccc1C(F)(F)F (stereo unspecified),i,i,i,i,i,nt,nt
O=C(c1ccc(F)cc1)c1cc2ccccc2o1,i,i,i,11,i,i,7.4
Clc1ccc(-c2nnc(-c3ccccc3)o2)cn1,i,i,i,8.6,i,i,i
CN(C)c1cnn(-c2ccccc2)c(=O)c1Cl,i,i,i,8.5,i,i,i
CC(=Nc1cccc(O)c1)c1sc2ccccc2c1O,i,i,i,14,1.5,8.1,13
COc1ccc(C(=O)OCC(=O)Nc2ccc(F)c(F)c2F)cc1OC,i,i,i,10.1,i,i,i
SMILES,hcDAF12 agonist,DAX1 StAR inh,hgDAF-12 ag,SMARCA2 activ,ssDAF-12 act,SMARCA2 act conf,GAL4-VP16 Luc
O=C(/C=C/c1ccccc1Cl)NCc1ccccc1,i,i,i,11,i,i,i
COc1ccc(OCc2cc(C(=O)N(C)Cc3cnccn3)no2)c(Cl)c1,i,i,i,i,i,nt,nt
COCCNC(=O)[C@]1(C#N)CC(=O)N(C)[C@@H]1c1ccccc1,i,i,i,i,i,nt,nt
COc1ccc(CCNC(=O)c2ccc(SC)cc2OC)cc1,i,i,i,i,i,nt,nt
Brc1ccccc1OCCCCCN1CCOCC1,i,i,i,10,i,i,i
CC(=O)Nc1ccc2nc3ccccc3nc2c1,i,i,i,i,i,nt,nt
CC1Cc2ccccc2N1S(=O)(=O)c1cccc(C(=O)c2nccn2C)c1 (stereo unspecified),i,i,i,8.6,i,i,i
COCCCn1c(=O)/c(=C\c2ccccc2OC(F)F)s/c1=C(/C#N)C(=O)NC(C)C,i,i,i,14,i,i,i
CC(C)[C@H](NC(=O)c1ccc(Cl)c(Cl)c1)C(=O)N1CCC[C@H]1C(=O)NCc1ccccc1,i,i,i,i,i,nt,nt
O=c1oc(Nc2cccc(F)c2)nc2ccccc12,i,i,i,i,i,nt,nt
Cc1csc(NC(=O)CSc2nc3sc(C)c(C)c3c(=O)[nH]2)n1,i,i,i,i,i,nt,nt
CN1C(=O)[C@H]2[C@@H](c3ccc(C(F)(F)F)cc3)N[C@]3(CCCN(Cc4ccc(C(F)(F)F)cc4)C3=O)[C@H]2C1=O,i,i,i,i,i,nt,nt
O=C1Nc2ccc(Br)cc2/C1=C/C(=O)c1ccc2c(c1)OCO2,i,i,i,i,i,nt,nt
c1coc(-c2nnc(-c3ccc4c(c3)OCO4)o2)c1,i,3.7,12.8,10.0,i,8.4,10.6
CC(=O)c1cccc(NC(=O)c2ccc(NS(C)(=O)=O)cc2)c1,i,i,i,i,i,nt,nt
CN(C)c1cccc(CNC(=O)c2csc([C@@H]3O[C@H](CO)[C@@H](O)[C@H]3O)n2)c1,i,i,i,8.3,i,i,i
O=c1[nH]c(CSc2nc3ccccc3s2)nc2ccccc12,i,i,i,8.4,i,i,i
Cc1ccnc(NC(=O)Cn2cc([N+](=O)[O-])cn2)c1,i,i,11.2,16.1,i,i,5.8
Nc1nc(-c2ccco2)nn1C(=O)CCc1ccccc1,i,i,i,i,i,nt,nt
O=C(CCN1C(=O)COc2ccccc21)NCCN1CCN(c2ccccc2F)CC1,i,i,i,8.7,i,i,i
Cc1ccc(C)c(NC(=O)c2cc(-c3cccnc3)nc3ccccc23)c1,i,i,i,i,i,nt,nt
Cc1nn2c(-c3ccncc3)nnc2c2ccccc12,i,i,i,i,i,nt,nt
CC(Cl)C(=O)N1CCC(C(=O)NC2CCCc3ccccc32)CC1 (stereo unspecified),i,i,i,i,i,nt,nt
O=C(CNC(=O)c1cccs1)OCc1ccc(Br)cc1,i,i,i,i,i,nt,nt
S=c1[nH]nc(-c2ccc(Cl)cc2Cl)n1-c1ccccc1,i,i,i,16,i,i,6.4
Cc1ccc(CNC(=O)CCS(=O)(=O)c2ccc(C)cc2)cc1,i,i,i,10,i,i,i
O=C(Cc1ccccc1)Nc1ccc(C(=O)O)cc1,i,i,i,i,i,nt,nt
CCNS(=O)(=O)c1ccc(OCCNS(C)(=O)=O)cc1,i,i,i,8.1,i,i,i

# Compound activity from PubChem.
